In assay [1] the target is T1, ETS1 (UniProt P14921).
T1 sequence: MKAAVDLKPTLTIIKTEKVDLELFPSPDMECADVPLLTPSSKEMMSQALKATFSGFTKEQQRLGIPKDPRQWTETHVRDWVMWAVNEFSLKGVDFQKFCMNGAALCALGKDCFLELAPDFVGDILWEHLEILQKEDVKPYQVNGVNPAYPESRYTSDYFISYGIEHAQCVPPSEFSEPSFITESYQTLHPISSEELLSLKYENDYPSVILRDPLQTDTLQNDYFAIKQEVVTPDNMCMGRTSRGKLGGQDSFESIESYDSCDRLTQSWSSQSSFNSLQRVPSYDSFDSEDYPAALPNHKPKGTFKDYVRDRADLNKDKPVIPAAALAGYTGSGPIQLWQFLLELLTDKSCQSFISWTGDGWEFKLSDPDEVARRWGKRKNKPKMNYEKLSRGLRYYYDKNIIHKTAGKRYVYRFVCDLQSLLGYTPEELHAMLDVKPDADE
Put plainly: ETS1 binding intensity (PBM fluorescence), ETS1 alone (arbitrary fluorescence units); higher = stronger binding. The following applies: ETS1 concentration 1 nM; RUNX1 concentration 0 nM.

The target in assay [2] is RUNX1 (UniProt Q01196). Put plainly: RUNX1 binding intensity (PBM fluorescence), RUNX1 alone (arbitrary fluorescence units); higher = stronger binding. The settings on record: RUNX1 concentration 2 nM; ETS1 concentration 0 nM. The method, then: (§1)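 Cooperative gcPBM on 36-bp genomic probes with neighbouring ETS1 and RUNX1 sites. Recombinant human RUNX1 (2 nM) was incubated alone or with ETS1 (25 nM) and detected with anti-RUNX1 antibody plus Alexa488 secondary. Values are medians over 4 replicate spots; the RUNX1+ETS1 data were normalised to the RUNX1-only data. The probes sit in constant array flanks that are not printed.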

Assay [3] deals with T1, ETS1. Put plainly: ETS1 binding intensity (PBM fluorescence) in presence of RUNX1, normalised to ETS1-only experiment (arbitrary fluorescence units); higher = stronger binding. The settings on record: ETS1 concentration 1 nM; RUNX1 concentration 25 nM.
Assay [4] deals with RUNX1 (UniProt Q01196). Put plainly: RUNX1 binding intensity (PBM fluorescence) in presence of ETS1, normalised to RUNX1-only experiment (arbitrary fluorescence units); higher = stronger binding. The following applies: RUNX1 concentration 2 nM; ETS1 concentration 25 nM. The method, then:
as §1
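Throughout, for RUNX1 binding intensity (PBM fluorescence) in presence of ETS1, normalised to RUNX1-only experiment: Full-length recombinant human ETS1 or RUNX1 bound to double-stranded 36-bp genomic probes on microarrays, detected by protein-specific primary antibody and Alexa488 secondary, spot fluorescence as median of four replicate spots.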
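Throughout, for RUNX1 binding intensity (PBM fluorescence), RUNX1 alone: Full-length recombinant human RUNX1 bound to double-stranded 36-bp genomic probes on a high-density microarray, scored as Alexa488 fluorescence per spot via anti-RUNX1 antibody, median of four replicate spots.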

RUNX1, sequence (Q01196 whole entry): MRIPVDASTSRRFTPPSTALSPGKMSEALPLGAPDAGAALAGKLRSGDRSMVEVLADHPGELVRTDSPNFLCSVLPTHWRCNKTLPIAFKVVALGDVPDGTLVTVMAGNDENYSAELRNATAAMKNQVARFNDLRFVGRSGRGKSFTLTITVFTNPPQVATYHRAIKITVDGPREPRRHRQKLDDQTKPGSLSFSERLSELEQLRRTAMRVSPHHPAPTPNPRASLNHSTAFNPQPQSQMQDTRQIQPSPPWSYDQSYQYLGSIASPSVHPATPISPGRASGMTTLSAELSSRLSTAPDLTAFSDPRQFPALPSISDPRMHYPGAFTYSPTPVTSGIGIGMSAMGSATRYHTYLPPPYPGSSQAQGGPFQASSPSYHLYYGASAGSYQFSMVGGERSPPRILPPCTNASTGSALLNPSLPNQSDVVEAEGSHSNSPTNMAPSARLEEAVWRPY

With AGAAGCTGCAGTCCCGGAAGCGGTTTTAGGGGGCCG, the ETS1 binding intensity was 4220 with ETS1 [1] and 10100 with ETS1 [3]. Further, the RUNX1 binding intensity in the assay with RUNX1 [2] was found to be 725; with RUNX1 [4], 1310.

As for TCACTCTAACAGGATATTGTGGTTAACTATGTTGCC, the ETS1 binding intensity was found to be 2460 in the assay with ETS1 [1] and 17400 with ETS1 [3]. Moreover, the RUNX1 binding intensity with RUNX1 [2] was 2580; with RUNX1 [4], 14800.

On to CAAGCACATTACGGAAGAGGCTGACCGCAAATACGA, for which the ETS1 binding intensity with ETS1 [1] came to 595; with ETS1 [3], 6680. Moreover, the RUNX1 binding intensity worked out at 4550 with RUNX1 [2] and 6950 with RUNX1 [4].

On to GCCCACCCGCTTCCGGTTGTGGGCCCCGCCCGCCGA, for which the results for the ETS1 binding intensity in the assay with ETS1 [1] and in the assay with ETS1 [3] were 5540 and 7350, respectively. Besides, the RUNX1 binding intensity amounted to 801 in the assay with RUNX1 [2] and 7040 in the assay with RUNX1 [4].

For GACCCGGCCCGCCCCTTCCGGCCGCAGCGCGGGGCA, the ETS1 binding intensity with ETS1 [1] was 704; with ETS1 [3] it was 817. For the same sequence, the RUNX1 binding intensity turned out to be 952 with RUNX1 [2] and 1490 with RUNX1 [4].

For the sequence GGCTGCGACTTCCGGACTGCTCCTGGCCGCAGGGGG, the ETS1 binding intensity with ETS1 [1] is 2070; with ETS1 [3], 2500. The RUNX1 binding intensity worked out at 813 with RUNX1 [2] and 1370 with RUNX1 [4].

Regarding CTGACACTTCCGGGAGCCTTGTAGCCACAGGAATCA, the values for the ETS1 binding intensity in the assay with ETS1 [1] and with ETS1 [3] were 2490 and 2590, respectively. In addition, the RUNX1 binding intensity amounted to 743 with RUNX1 [2] and 1800 with RUNX1 [4].

CGAACGCCGGACGTTCTGGGCACGTGACCGCCACCC: the ETS1 binding intensity with ETS1 [1] was 643; in the assay with ETS1 [3], 1100. For the same sequence, the RUNX1 binding intensity worked out at 863 with RUNX1 [2] and 938 with RUNX1 [4].

On to ACAGCTCACACAGGAAATACAAACCTCAAAAAGCAA, for which the values for the ETS1 binding intensity with ETS1 [1] and with ETS1 [3] were 2600 and 7480, respectively. The values for the RUNX1 binding intensity in the assay with RUNX1 [2] and with RUNX1 [4] were 1070 and 1670, respectively.

Source of the values: the supplement of paper PMC10681739.
